Sampled rows, rich in hits. Any-hit rate of the full collection: about 19%.
HT1080 IDH1KD tx: kills HT-1080 cells with IDH1 knockdown; HT-1080 IDH1 knockdown viability, ATP luminescence, 48 h; Potency, µM (titrated, usually from 46.1 µM), without a hit: at the highest dose activity, negative = toxicity, actives largely listed as cytotoxic; actives 2% (n = 360,000);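 also: potency is read from the fitted curve at half-maximal effect; 0% = DMSO wells and -100% = cell-free medium wells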
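HT-1080-IDH1KD cells (IDH1 knocked down), 750/well in RPMI with 5% FBS, treated with compound 48 h at 37 degrees C. Viability by CellTiter-Glo luminescence, normalised to DMSO and no-cell wells; concentration-response curves classed.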
IL1B secr inh: inhibitors of inflammasome signaling (IL-1 beta secretion); THP-1 LPS/ATP IL-1B secretion, AlphaLISA, 16 h; active compounds read low; actives 4.7% (n = 360,000); activity change, % at 57.5 µM; in the data active = activity change below about -50%; inconclusive = mostly about -30% to -49%
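Secreted IL-1B measured by AlphaLISA bead assay after 16 h compound exposure of THP-1 cells; compounds (final up to 57.5 uM) added 1 h before LPS (250 ng/mL) and ATP (1.25 mM) stimulation; lower signal means less secretion.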
TDP1 cell noCPT: qHTS for Inhibitors of human tyrosyl-DNA phosphodiesterase 1 (TDP1): qHTS in cells in absence of CPT. DT40 Tdp1-/- hTDP1 cells, no CPT, ATP luminescence, 48 h. AID 686978, 2013. actives 15% (n = 420,000). Potency, µM (series often up to 46.2 µM), inactives show top-dose activity change, negative = growth inhibition, most hits filed as inhibitors; also: potency is read from the fitted curve at half-maximal effect; nearly all actives have a fitted effect of over 55% in size
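Readout: luminescence from CellTiter-Glo after 30 min in the dark at RT. Cells: DT40 Tdp1-/- with stable hTDP1, 400/well. Exposure: compounds alone, ≥48 hr, 37 °C.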
ELG1 repair inh: inhibitors of ELG1-dependent DNA repair in HEK293T cells; HEK293T ELG1-luciferase reporter, luminescence, 16 h; DNA damage induced by 5-fluorouridine; Potency, µM (top dose mostly 46.1 µM), for inactives: at the top dose activity change, negative = inhibition, actives largely listed as inhibitors; actives 2.3% (n = 330,000); also: potency is read from the fitted curve at half-maximal effect; nearly all actives have a fitted effect of over 55% in size
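Cells (2,000 per well) received 5-fluorouridine plus test compound or DMSO and were incubated 16 hr at 37 °C, 5% CO2. Luciferase activity was read by luminescence 30 min after ONE-Glo addition; signal suppression marked inhibition of damage-induced ELG1 function.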
DT40 TDP1 CPT: DT40-hTDP1 cell growth loss with CPT | chicken DT40 Tdp1-/-;hTDP1 cells + 20 nM CPT, ATP luminescence, 48 h | Potency, µM (titrated, usually from 46.2 µM), inactives show at the top dose activity change, negative = growth inhibition, actives largely listed as inhibitors | actives 12% (n = 420,000); also: potency is read from the fitted curve at half-maximal effect; nearly all actives have a fitted effect of over 55% in size
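Cell growth measured by CellTiter-Glo luminescence after a minimum 48 h, 37 C compound exposure with 20 nM CPT in Tdp1-knockout DT40 cells stably expressing hTDP1, seeded 400/well; qHTS titration format.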
HT1080-NT tox: kills 2HG-producing HT-1080-NT fibrosarcoma cells; Potency, µM (series often up to 46.1 µM), for the others: at the highest dose activity, negative = less viability, actives largely listed as cytotoxic; actives 1.6% (n = 360,000); HT-1080-NT fibrosarcoma viability, CellTiter-Glo ATP luminescence, 48 h;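 also: NT is the 2HG producing partner of a matched IDH1 knockdown line; potency is read from the fitted curve at half-maximal effect; 0% = DMSO-treated cells and -100% = media-only wells without cells; nearly all actives have a fitted effect of over 55% in size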
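Toxicity toward the 2HG-producing NT line was scored as %Activity, normalised to DMSO and no-cell wells, from CellTiter-Glo luminescence after 48 hours' treatment.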
An asterisk follows results filed as active; ? = inconclusive; . = no result shown; [ ] = remark or other dose. Unless noted, calls follow the shape of the dose curve; as a rule, active = well fitted curve in the direction sought with a large enough effect; inconclusive = small, poorly fitted or top-dose-only effect, or another doubt; inactive = no such curve, though single readings can be large; an effect the other way counts as inactive or inconclusive. Unless noted, % is scaled to controls: 0 for no effect and ±100 for the full control effect.

SMILES	HT1080 IDH1KD tx	IL1B secr inh	TDP1 cell noCPT	ELG1 repair inh	DT40 TDP1 CPT	HT1080-NT tox
COC(=O)C1=C(C)N(Cc2ccccc2)C(=NCCc2ccccn2)N[C@H]1c1cccc(C(F)(F)F)c1	-11.0%	-27.4	14.6µM*	11.0%	7.31µM*	-21.6%
Oc1ccc(O)c(C=NNC(=S)NC2CC3CC2C2C=CCC32)c1 (stereo not given)	-27.2%	68.9	?	.	18.4µM*	-3.0%
O=S(=O)(c1cccc(NC(=S)N2CCN(c3ccccc3)CC2)c1)C(F)F	0.8%	-14.9	16.4µM*	-20.5%	13µM*	-1.1%
Cc1ccc(NC(=O)CSC2=C(C#N)C(c3ccco3)C3=C(CCCC3=O)N2)cc1 (stereo not given)	3.7%	-51.9*	?	?	-23.8%	-1.9%
Cc1nc(N/N=C/c2cccnc2)cc(N2CCOCC2)n1	0.1%	-64.3*	?	.	?	-5.1%
Clc1ccc2c(c1)N=C(N1CCNCC1)c1ccccc1N2	.	.	9.2µM*	.	13µM*	.
Brc1ccccc1OCCCOc1cccc2cccnc12	?	-10.1	?	?	?	-17.9%
O=C(COc1ccccc1Br)N1CCN(C(=O)c2ccco2)CC1	8.6%	-16.8	18.2%	-1.2%	?	15.5%
O=C(NC(=S)Nc1ccc(N2CCCCC2)cc1)c1ccco1	14.1µM*	-7.1	-23.9%	?	-1.3%	7.08µM*
O=C(NCc1ccccn1)/C(=N/O)c1ccccc1	26.3%	12.3	14.6µM*	?	14.6µM*	25.4%
Cc1ccc(C)c(NC(=O)COC(=O)c2c(-c3ccccc3)noc2C)c1	-0.5%	12.2	-6.9%	.	-3.7%	-0.6%
CC(C)c1ccc(NNC(=O)C2CCC2)cc1	-2.3%	.	16.4µM*	4.0%	9.2µM*	-0.9%
Cc1cccc(NS(=O)(=O)c2cc3c(cc2C)n(C)c(=O)c(=O)n3C)c1	-14.9%	30.9	?	-0.4%	?	-12.3%
COc1ccc(C(=O)NCC(c2cccnc2)N2CCc3ccccc32)cc1 (stereo not given)	.	.	?	.	9.2µM*	.
Cc1ccc(-c2nn(-c3ccccc3)c3[nH]c(=O)c(CNCc4ccccc4)cc23)cc1	?	-57.7*	?	?	?	?
COc1cc(/C=C2\SC(c3ccc(C)cc3)=NC2=O)cc(OC)c1OC	14.8%	27.4	-29.0%	12.1%	-4.6%	4.7%
CCOC(=O)C[C@H]1c2cc(F)ccc2S(=O)(=O)N1Cc1cc(OC)c(OC)c(OC)c1	.	.	11.2µM*	.	10µM*	.
CCC1(C)Cc2c(sc3c2c(=O)n(C)c2nnc(SCCc4ccccc4)n32)CO1 (stereo not given)	-3.6%	1.9	23.1µM*	-2.8%	?	3.0%
O=C(CCCCCn1c(=O)[nH]c2ccccc2c1=O)N1CCN(Cc2ccc3c(c2)OCO3)CC1	-7.5%	-28.4	?	18.4µM*	13µM*	-8.5%
Cc1ccc2c(c1)COc1c3ccc(C(=O)NCC4CC4)cc3nn1-2	-7.6%	3.5	20.6µM*	?	?	-15.1%
COc1cc2ncnc(N[C@H](C)c3ccccc3)c2cc1OC	-4.4%	39.9	23.1µM*	?	18.4µM*	-2.5%
COc1cc(=O)n2c(c1C(=O)N(C)Cc1nonc1C)CCN(Cc1ccc(C)cc1C)CC2	.	.	?	.	-15.0%[9.04 µM]	.
Cc1ccc(NC(=O)CN(C)C(=O)c2cccnc2Nc2cccc(C(F)(F)F)c2)cc1	?	-78.9*	?	?	?	?
O=C(NC1CCCCCCC1)c1c(O)c2ccccc2[nH]c1=O	0.0%	-14.3	-21.1%	?	?	20.1%
COc1ccc2c(C)cc(SCC(=O)Nc3nsc(-c4ccc(C)cc4)n3)nc2c1	5.8%	1.0	-27.7%	-12.0%	-9.5%	5.4%
SMILES	HT1080 IDH1KD tx	IL1B secr inh	TDP1 cell noCPT	ELG1 repair inh	DT40 TDP1 CPT	HT1080-NT tox
CC(C)(C)OC(=O)NC(CO)c1cn([C@@H](Cc2cc3ccccc3[nH]2)C(=O)N2CCN(C(=O)OC(C)(C)C)CC2)nn1 (stereo not given in full)	14.0%	-2.4	-23.7%	1.4%	?	10.5%
Cc1cccc(OCC(=O)Nc2ccccc2C(=O)OCc2cc(=O)n3ccsc3n2)c1	.	.	-1.4%	.	0.2%	.
COc1ccc(N2CCN(CCNC(=O)CCS(=O)(=O)c3cccc4nsnc34)CC2)cc1	.	.	.	-11.6%	.	.
CC1CC(CC(=O)NC(=S)Nc2ccccc2Cl)C(=O)O1 (stereo not given)	1.7%	-14.1	-23.2%	17.2%	2.9%	-6.1%
OCCNCCCCOc1ccc(OCc2ccccc2)cc1	-29.4%	-81.4*	?	?	?	-28.5%
CCOc1ccc(N2C(=O)c3[nH]nc(-c4ccc(OC)cc4)c3C2c2cccs2)cc1 (stereo not given)	.	.	25.9µM*	.	23.1µM*	.
Cc1ccc(S(=O)(=O)c2nc(-c3ccccc3F)oc2NCc2ccccc2)cc1	.	.	20.6µM*	.	?	.
CC(=O)c1cccc(OCC(=O)N2CCN(c3ccc(C(F)(F)F)cn3)CC2)c1	11.4%	-2.2	14.6µM*	?	?	9.8%
COCc1c(C(=O)NCC(c2ccco2)N2CCCC2)oc2ccccc12 (stereo not given)	-1.9%	29.1	?	.	-25.0%	-11.1%
CCSc1nc(N2CCCCC2)c2c(c1C#N)CCCC2	22.1%	35.1	16.4µM*	-3.2%	?	14.3%
CCC(C(=O)NC1CCCC1)n1c(-c2ccncc2)nc2ccccc21 (stereo not given)	1.0%	-19.6	-8.0%	.	18.3%	16.8%
N#Cc1ccccc1NC(=O)C(=O)NCC(c1cccnc1)N1CCc2ccccc21 (stereo not given)	.	.	16.4µM*	.	20.6µM*	.
COc1cccc(C(=O)O/N=C(\N)c2ccccn2)c1OC	-7.0%	-4.7	7.31µM*	?	?	-11.7%
CCCCCC=CCC=CCCCCCCCC(=O)OCC	.	.	-1.3%	.	9.2%	.

Bioassay records deposited in PubChem BioAssay by National Center for Advancing Translational Sciences (NCATS).
